Source: PubChem BioAssay (Tox21)
Records with an inconclusive call do not appear. Entries that show only a call come without a potency. Active and inactive are the calls of the source. The call rests on the fitted dose curve; in most records, active means well fitted inhibition curve with a large enough effect in the signal ratio in the repeat runs (not every such curve was filed as active); inconclusive means weak or mixed curves, or effect the other way; inactive means flat fitted curve, though single readings scatter; the % refers to the signal ratio.

experiment: cAMP Responsive Elements (CRE) small molecule antagonists, cell-based qHTS assay (AID 1963591); details: CRE-bla HEK293T, beta-lactamase FRET ratio; series mostly up to 92.4 µM
Text: U.S. Tox21 Program National Center for Advancing Translational Sciences [NCATS] Division of Preclinical Innovation [DPI] U.S. Environmental Protection Agency [EPA] National Institutes of Environmental Health Sciences [NIEHS] National Toxicology Program [NTP] U.S. Food and Drug Administration [FDA] Tox21 Assay Overview: CREB (cyclic-AMP Responsive Element Binding Protein) is a cellular transcription factor. It binds to certain DNA sequences called cAMP Responsive Elements (CRE) and regulates the transcription of the genes. […] This cell line can be used to find agonists/antagonists of the cyclic AMP signaling pathway. The activation of the report gene under culture conditions can be detected by fluorescence intensity. This cell line has been used to screen the Tox21 10K compound library to […].
Tox21 Assay Protocol Summary: CRE-bla Hek 293T cells were suspended in assay medium (DMEM containing 10% dialyzed FBS, 0.1 mM NEAA, 1 mM sodium pyruvate and 25 mM HEPES) and dispensed at 2,000 cells/4 uL /well into 1536-well black wall/clear bottom plates using a Multidrop Combi (ThermoFisher Scientific, Waltham, MA) dispenser. After the assay plates were incubated at 37 C/5% CO2 for 18 hrs, 23 nL of compounds dissolved in DMSO, positive controls or DMSO only was transferred to the assay plate by a pintool workstation (Kalypsys, San Diego, CA), followed by addition of 1 […] uL of 1.25uM NKH477 (0.25 uM as final concentration) in assay medium using a Flying Reagent Dispenser (Aurora Discovery, San Diego, CA). The plates were incubated at 37 C and 5% CO2 for 3 hrs. Then 1 uL of LiveBLAzer B/G FRET substrate (Invitrogen, Carlsbad, CA) was added to each well using Bioraptr Flying Reagent Dispenser (FRD, Aurora Discovery, San Diego, CA). The plates were incubated at room temperature for 2 h.

SMILES	Potency	activity change, negative = inhibition
CC/C=C\CCCCCO	inactive	
CC(C)Cn1cnc2c1c(=O)n(C)c(=O)n2C	inactive	
C[C@@H]1CC[C@H]2C(C)(C)[C@H]3C[C@@]12CC[C@@]3(C)O	inactive	
C[C@H]1[C@H]2CC[C@H]3[C@@H]4CC=C5C[C@@H](N(C)C)CC[C@]5(C)[C@H]4CC[C@]23CN1C	inactive	
CC(=O)OC(C(=O)c1ccccc1)c1ccccc1 (stereo not given)	inactive	
CC(=O)c1ccc[nH]1	inactive	
Cn1cc(C(=O)[C@@H]2CCc3nc[nH]c3C2)c2ccccc21	inactive	
O=C(CN1CCNCC1)NC1CCCCC1	inactive	
CC(=O)Nc1ccc(O)cc1	inactive	
COCCCOCCCOC	inactive	
CC(=O)Oc1ccc2c(c1)CC[C@@H]1[C@@H]2CC[C@]2(C)[C@@H](O)CC[C@@H]12	inactive	
O=C(O)[C@H](O)c1ccccc1	inactive	
NCc1ccccc1	inactive	
CCOB(OCC)OCC	inactive	
Nc1cc(Cl)c([N+](=O)[O-])cc1O	inactive	
CCCCNCCCC	inactive	
CCN(Cc1ccncc1)C(=O)C(CO)c1ccccc1 (stereo not given)	inactive	
NCCCN1CCOCC1	inactive	
CCCCC=O	inactive	
C=C(C)C(=O)OCc1ccccc1	inactive	

SMILES	Potency	activity change, negative = inhibition
Fc1ccccc1	inactive	
Nc1nc(-c2ccccc2)cs1	inactive	
O=S(=O)(c1ccc(OCc2ccccc2)cc1)c1ccccc1O	inactive	
O=C1c2ccccc2C(=O)N1SC1CCCCC1	inactive	
NC(N)=N/N=C/c1c(Cl)cccc1Cl	inactive	
CCCCOCC(C)OCC(C)O (stereo not given)	inactive	
CC(COc1ccccc1)NN (stereo not given)	inactive	
COC(=O)C1=C(C)NC(COC(N)=O)=C(C(=O)OC(C)C)C1c1cccc(Cl)c1Cl (stereo not given)	inactive	
O=[N+]([O-])c1ccc(Cl)cc1Cl	inactive	
c1cc2ccc3ccc4ccc5cccc6c(c1)c2c3c4c56		7.84% [at 3.27 µM] (inactive)
CCCCN1C[C@H](O)[C@@H](O)[C@H](O)[C@H]1CO	inactive	
CN1CCC(=C2c3ccccc3Sc3ccccc32)CC1	inactive	
Cc1c(N)c(=O)n(-c2ccccc2)n1C	inactive	
Oc1ccccc1F	inactive	
C=C(C)C(=O)OCCO	inactive	
CCN(CC)C(=O)c1ccc(O)c(OC)c1	inactive	
CCN(CC)c1ccc(N=Nc2ccccc2)cc1	inactive	
O=[N+]([O-])c1ccc(O)cc1	inactive	
Cc1ccc(C=O)cc1C	inactive	
O=C(Cl)c1c(Cl)cccc1Cl	inactive	
